Results reported in article PMC7862700, “An all-to-all approach to the identification of sequence-specific readers for epigenetic DNA modifications on cytosine”.

Tests used:
Test in all cases: DAPPL (digital affinity profiling via proximity ligation, sequencing); 10 mM Tris-HCl pH 7.5, 50 mM NaCl, 1 mM DTT, 4% glycerol, room temperature, 30 min; GST-TFs on glutathione beads, 16-mer random dsDNA library, 0.1% formaldehyde crosslink after washing; high values mean tight binding
Conditions in all cases: protein: recombinant; tags: N-terminal GST; dsDNA, one strand shown
[1] = target: T1, ELK1 (Homo sapiens, UniProt P19419 1-428)
T1 sequence: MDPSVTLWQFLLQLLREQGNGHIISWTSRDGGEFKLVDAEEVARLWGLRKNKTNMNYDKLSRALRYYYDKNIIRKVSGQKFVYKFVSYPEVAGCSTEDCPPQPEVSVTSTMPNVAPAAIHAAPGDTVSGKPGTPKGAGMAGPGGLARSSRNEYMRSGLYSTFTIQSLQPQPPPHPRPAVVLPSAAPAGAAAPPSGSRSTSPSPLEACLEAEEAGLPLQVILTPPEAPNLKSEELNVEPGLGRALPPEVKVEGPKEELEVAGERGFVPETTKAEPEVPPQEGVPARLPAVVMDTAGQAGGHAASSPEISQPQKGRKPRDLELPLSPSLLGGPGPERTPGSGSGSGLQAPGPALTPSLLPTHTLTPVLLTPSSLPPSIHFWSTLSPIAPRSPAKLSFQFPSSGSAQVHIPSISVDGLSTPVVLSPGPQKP
Procedure, shortened: (§1)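 A tag-only sample was pooled with DNA-barcoded human transcription factors that had been expressed in yeast as GST fusions and captured on glutathione beads. The pools were incubated for 30 min at room temperature with 200 nmole of a random double-stranded 16-mer DNA library in Tris/NaCl/DTT/glycerol buffer, then washed, crosslinked with 0.1% formaldehyde, proximity-ligated (BsaI/T4 ligase, 1 h, 37 °C), PCR-amplified and sequenced on an Illumina NextSeq500. Binding signal is each hexamer's read frequency for a factor divided by its frequency for the tag-only sample.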

[2] = target: T2, GABPA (Homo sapiens, UniProt Q06546 1-454)
T2 sequence: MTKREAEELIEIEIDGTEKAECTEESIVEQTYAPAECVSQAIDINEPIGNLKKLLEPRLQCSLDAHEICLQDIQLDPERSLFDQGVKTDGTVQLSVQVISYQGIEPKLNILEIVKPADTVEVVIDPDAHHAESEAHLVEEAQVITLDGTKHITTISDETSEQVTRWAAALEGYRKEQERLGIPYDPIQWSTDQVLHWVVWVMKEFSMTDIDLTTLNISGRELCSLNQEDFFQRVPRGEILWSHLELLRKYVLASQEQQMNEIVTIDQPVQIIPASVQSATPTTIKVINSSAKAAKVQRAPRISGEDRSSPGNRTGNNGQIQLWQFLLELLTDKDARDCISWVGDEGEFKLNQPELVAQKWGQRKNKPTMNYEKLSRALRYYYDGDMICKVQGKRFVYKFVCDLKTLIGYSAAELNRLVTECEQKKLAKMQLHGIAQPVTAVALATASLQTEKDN
Procedure, shortened: as §1

[3] = target: T3, ERG (Homo sapiens, UniProt P11308 1-479)
T3 sequence: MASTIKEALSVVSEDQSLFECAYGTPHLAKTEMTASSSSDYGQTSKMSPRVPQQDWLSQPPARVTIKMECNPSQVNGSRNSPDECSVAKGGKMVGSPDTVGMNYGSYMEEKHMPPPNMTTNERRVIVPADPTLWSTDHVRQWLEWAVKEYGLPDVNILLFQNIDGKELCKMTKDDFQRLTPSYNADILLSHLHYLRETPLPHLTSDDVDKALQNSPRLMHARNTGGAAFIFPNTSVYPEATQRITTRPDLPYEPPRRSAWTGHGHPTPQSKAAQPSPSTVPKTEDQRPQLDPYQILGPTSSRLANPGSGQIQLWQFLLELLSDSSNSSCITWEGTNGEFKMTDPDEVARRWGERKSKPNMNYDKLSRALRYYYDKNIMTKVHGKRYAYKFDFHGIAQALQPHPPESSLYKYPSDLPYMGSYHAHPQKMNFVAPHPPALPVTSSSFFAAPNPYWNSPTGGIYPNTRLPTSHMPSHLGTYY
Procedure, shortened: as §1

[4] = target: ELF1 (Homo sapiens, UniProt P32519 1-619)
Sequence of ELF1 (P32519 whole entry): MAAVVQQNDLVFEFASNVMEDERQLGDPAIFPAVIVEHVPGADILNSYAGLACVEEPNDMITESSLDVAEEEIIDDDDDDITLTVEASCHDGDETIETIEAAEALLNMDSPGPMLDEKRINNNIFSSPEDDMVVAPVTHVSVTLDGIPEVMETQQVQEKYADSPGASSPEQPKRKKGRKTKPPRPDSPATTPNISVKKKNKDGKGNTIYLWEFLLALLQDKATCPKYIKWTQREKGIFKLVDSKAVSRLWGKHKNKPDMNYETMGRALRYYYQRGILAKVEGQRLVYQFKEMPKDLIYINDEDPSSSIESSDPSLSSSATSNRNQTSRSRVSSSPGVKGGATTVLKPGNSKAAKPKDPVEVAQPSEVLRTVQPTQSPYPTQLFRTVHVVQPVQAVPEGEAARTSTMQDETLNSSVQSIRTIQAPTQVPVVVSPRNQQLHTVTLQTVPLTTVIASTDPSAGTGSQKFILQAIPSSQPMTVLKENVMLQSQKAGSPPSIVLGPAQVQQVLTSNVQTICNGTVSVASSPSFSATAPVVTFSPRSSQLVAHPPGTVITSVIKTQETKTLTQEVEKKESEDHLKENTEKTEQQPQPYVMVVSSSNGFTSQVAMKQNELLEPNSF
Procedure, shortened: as §1

[5] = target: SPIB (Homo sapiens, UniProt Q01892 1-262)
Sequence of SPIB (Q01892 whole entry): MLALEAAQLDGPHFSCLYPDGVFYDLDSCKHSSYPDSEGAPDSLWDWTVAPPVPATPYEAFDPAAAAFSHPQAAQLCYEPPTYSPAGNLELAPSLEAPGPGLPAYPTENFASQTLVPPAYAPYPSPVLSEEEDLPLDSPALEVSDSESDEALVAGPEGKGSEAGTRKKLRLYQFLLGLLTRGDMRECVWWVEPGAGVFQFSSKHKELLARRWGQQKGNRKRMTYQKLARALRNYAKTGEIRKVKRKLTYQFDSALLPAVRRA
Procedure, shortened: as §1

[6] = target: T4, FEV (Homo sapiens, UniProt Q99581 1-238)
T4 sequence: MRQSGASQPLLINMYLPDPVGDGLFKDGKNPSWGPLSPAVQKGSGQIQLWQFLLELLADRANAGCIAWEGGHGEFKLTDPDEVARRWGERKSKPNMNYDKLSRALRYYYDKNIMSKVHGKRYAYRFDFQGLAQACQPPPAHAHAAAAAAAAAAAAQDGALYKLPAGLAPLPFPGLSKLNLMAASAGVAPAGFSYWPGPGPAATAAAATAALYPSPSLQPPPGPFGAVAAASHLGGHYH
Procedure, shortened: as §1

[7] = target: ETV5 (Homo sapiens, UniProt P41161 1-510)
Sequence of ETV5 (P41161 whole entry): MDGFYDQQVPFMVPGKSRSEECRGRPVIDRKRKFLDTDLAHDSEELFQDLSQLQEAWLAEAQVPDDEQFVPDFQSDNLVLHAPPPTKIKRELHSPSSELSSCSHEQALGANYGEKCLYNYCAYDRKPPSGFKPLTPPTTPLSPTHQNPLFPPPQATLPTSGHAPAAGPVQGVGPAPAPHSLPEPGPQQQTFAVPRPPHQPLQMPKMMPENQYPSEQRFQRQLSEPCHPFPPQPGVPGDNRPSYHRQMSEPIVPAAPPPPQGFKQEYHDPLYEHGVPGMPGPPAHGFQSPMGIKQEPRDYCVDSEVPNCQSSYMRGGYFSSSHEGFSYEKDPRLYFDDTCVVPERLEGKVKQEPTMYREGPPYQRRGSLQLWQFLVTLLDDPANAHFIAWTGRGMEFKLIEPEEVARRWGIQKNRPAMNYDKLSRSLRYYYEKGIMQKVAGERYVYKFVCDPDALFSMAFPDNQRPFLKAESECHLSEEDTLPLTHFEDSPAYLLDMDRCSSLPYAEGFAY
Procedure, shortened: as §1

[8] = target: ELF4 (Homo sapiens, UniProt Q99607 1-663)
Sequence of ELF4 (Q99607 whole entry): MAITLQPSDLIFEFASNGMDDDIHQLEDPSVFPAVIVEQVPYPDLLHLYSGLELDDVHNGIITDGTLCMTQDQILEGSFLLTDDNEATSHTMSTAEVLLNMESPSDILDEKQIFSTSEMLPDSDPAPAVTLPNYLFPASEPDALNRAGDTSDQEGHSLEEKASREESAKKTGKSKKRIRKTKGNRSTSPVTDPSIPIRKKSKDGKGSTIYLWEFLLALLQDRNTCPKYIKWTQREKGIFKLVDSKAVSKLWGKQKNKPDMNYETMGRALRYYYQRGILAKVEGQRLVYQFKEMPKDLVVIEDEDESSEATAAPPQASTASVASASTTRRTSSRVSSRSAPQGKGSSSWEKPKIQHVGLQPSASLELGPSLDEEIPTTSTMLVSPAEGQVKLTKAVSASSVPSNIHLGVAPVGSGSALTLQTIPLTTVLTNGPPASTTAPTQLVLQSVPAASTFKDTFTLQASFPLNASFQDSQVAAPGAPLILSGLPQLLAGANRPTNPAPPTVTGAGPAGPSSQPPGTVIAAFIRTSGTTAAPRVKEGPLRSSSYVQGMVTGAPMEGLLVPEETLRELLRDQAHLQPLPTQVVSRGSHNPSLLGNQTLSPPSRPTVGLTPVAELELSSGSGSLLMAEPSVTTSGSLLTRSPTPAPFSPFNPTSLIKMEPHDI
Procedure, shortened: as §1

[9] = target: T5, ETV2 (Homo sapiens, UniProt O00321 1-342)
T5 sequence: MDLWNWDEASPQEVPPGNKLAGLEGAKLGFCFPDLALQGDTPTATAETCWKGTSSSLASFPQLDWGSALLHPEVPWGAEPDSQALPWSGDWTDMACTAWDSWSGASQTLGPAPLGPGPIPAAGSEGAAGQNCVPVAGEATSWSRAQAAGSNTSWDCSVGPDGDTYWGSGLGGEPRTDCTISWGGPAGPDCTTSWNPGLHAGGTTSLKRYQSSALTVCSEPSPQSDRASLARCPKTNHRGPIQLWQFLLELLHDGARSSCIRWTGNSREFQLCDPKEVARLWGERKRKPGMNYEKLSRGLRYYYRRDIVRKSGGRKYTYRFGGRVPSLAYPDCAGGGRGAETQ
Procedure, shortened: as §1

[10] = target: T6, ELF3 (Homo sapiens, UniProt P78545 1-371)
T6 sequence: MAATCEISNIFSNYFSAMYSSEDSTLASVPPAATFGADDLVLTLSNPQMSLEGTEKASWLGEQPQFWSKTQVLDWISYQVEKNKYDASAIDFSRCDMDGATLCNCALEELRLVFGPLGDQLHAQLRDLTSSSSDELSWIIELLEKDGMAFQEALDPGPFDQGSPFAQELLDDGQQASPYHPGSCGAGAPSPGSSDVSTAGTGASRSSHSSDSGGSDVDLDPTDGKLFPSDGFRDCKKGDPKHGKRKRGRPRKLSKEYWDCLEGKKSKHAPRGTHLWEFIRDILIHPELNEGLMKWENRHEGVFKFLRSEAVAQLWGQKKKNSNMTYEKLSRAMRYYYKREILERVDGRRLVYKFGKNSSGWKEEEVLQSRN
Procedure, shortened: as §1

[11] = target: T7, ERF (Homo sapiens, UniProt P50548 1-548)
T7 sequence: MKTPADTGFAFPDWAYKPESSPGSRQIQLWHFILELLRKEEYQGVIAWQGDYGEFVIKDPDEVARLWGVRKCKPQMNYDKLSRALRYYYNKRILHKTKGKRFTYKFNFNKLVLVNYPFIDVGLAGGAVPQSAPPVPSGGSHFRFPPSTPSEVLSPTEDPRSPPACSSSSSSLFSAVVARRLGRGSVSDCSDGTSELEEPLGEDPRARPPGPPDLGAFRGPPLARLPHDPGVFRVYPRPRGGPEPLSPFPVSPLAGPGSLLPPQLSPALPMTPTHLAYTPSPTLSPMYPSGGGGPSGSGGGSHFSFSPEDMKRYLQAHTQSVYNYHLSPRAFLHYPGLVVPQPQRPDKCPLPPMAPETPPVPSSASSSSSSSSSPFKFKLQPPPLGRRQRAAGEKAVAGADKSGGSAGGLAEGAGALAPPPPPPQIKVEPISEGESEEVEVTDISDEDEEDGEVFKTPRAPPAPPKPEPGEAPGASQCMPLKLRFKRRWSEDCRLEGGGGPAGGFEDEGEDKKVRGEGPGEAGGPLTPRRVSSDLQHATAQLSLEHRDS
Procedure, shortened: as §1

[12] = target: T8, ETV3L (Homo sapiens, UniProt Q6ZN32 1-361)
T8 sequence: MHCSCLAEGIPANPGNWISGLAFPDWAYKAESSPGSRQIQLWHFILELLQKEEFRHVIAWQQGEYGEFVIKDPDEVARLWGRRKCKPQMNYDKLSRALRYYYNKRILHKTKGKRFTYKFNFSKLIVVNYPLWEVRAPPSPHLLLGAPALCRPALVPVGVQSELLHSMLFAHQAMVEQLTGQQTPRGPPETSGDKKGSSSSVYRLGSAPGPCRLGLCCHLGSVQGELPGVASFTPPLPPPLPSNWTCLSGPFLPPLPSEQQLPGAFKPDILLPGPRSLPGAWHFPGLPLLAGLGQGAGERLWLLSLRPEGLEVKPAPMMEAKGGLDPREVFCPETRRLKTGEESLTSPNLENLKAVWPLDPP
Procedure, shortened: as §1

[13] = target: T9, ETS2 (Homo sapiens, UniProt P15036 1-469)
T9 sequence: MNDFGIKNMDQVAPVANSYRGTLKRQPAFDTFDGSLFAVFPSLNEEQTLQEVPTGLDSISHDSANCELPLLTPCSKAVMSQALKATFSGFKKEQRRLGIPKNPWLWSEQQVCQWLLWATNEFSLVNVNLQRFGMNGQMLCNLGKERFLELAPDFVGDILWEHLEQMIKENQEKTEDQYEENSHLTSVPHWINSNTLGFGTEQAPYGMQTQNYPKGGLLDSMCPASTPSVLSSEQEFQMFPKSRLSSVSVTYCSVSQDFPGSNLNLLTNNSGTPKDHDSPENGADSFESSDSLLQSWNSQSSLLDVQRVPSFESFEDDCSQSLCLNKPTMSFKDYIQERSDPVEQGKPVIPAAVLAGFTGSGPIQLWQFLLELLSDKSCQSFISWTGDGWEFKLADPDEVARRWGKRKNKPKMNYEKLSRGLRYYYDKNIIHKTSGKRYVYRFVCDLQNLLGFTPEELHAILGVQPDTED
Procedure, shortened: as §1

[14] = target: T10, SPDEF (Homo sapiens, UniProt O95238 1-335)
T10 sequence: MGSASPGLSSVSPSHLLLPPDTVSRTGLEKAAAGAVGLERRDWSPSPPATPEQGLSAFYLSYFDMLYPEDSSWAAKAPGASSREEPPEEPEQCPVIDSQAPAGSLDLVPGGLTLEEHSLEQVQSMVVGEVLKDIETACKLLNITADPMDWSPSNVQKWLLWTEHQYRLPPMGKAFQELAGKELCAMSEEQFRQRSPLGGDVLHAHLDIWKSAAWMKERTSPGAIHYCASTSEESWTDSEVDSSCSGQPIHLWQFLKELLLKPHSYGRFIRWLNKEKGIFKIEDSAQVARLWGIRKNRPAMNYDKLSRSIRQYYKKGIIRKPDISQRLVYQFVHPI
Procedure, shortened: as §1

[15] = target: T11, ETV7 (Homo sapiens, UniProt Q9Y603 1-341)
T11 sequence: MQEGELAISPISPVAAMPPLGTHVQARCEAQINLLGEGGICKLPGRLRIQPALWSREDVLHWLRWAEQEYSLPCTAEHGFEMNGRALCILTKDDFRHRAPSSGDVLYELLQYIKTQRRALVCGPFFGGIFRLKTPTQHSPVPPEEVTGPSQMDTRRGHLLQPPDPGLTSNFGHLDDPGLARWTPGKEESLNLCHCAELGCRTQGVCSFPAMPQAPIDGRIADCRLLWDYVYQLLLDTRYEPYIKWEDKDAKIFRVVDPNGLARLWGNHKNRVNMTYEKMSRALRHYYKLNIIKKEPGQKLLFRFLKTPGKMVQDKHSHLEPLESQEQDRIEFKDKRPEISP
Procedure, shortened: as §1

[16] = target: T12, ETV3 (Homo sapiens, UniProt P41162-2 1-143)
T12 sequence: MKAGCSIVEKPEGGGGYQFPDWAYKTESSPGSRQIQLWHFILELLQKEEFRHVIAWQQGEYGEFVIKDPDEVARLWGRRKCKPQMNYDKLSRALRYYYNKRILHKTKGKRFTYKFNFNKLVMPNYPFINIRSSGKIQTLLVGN
Procedure, shortened: as §1

[17] = target: ETV6 (Homo sapiens, UniProt P41212 1-452)
Sequence of ETV6 (P41212 whole entry): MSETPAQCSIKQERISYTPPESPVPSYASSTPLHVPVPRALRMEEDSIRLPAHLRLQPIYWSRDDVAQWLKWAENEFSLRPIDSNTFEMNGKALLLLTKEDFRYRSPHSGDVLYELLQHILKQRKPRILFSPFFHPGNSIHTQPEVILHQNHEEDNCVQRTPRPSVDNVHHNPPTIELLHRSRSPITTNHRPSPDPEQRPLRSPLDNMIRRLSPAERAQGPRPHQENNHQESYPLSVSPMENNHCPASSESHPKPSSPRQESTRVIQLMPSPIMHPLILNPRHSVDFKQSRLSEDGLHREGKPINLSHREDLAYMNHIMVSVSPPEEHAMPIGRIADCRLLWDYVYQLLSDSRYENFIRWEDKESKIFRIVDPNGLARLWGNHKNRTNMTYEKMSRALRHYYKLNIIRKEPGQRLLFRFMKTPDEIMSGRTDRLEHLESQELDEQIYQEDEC
Procedure, shortened: as §1

CCGCAG was tested. Which binding signal [1] did it give?
The binding signal was 1.09 fold enrichment (6-mer frequency, TF over GST control).

And the binding signal [2]?
Its binding signal is 1.13 fold enrichment (6-mer frequency, TF over GST control).

What about the binding signal [3] of the same sequence?
The binding signal was 1.06 fold enrichment (6-mer frequency, TF over GST control).

What about the binding signal [4] of the same sequence?
The binding signal was 1.01 fold enrichment (6-mer frequency, TF over GST control).

And the binding signal [5]?
The binding signal was 1.21 fold enrichment (6-mer frequency, TF over GST control).

And the binding signal [6]?
Its binding signal is 1.08 fold enrichment (6-mer frequency, TF over GST control).

And the binding signal [7]?
The binding signal was 1.12 fold enrichment (6-mer frequency, TF over GST control).

What about the binding signal [8] of the same sequence?
Its binding signal is 1.07 fold enrichment (6-mer frequency, TF over GST control).

What about the binding signal [9] of the same sequence?
Its binding signal is 1.22 fold enrichment (6-mer frequency, TF over GST control).

And the binding signal [10]?
Its binding signal is 1.19 fold enrichment (6-mer frequency, TF over GST control).

What about the binding signal [11] of the same sequence?
Its binding signal is 1.12 fold enrichment (6-mer frequency, TF over GST control).

What about the binding signal [12] of the same sequence?
Its binding signal is 1.02 fold enrichment (6-mer frequency, TF over GST control).

And the binding signal [13]?
The binding signal was 1.06 fold enrichment (6-mer frequency, TF over GST control).

What about the binding signal [14] of the same sequence?
Its binding signal is 1.07 fold enrichment (6-mer frequency, TF over GST control).

What about the binding signal [15] of the same sequence?
Its binding signal is 1.12 fold enrichment (6-mer frequency, TF over GST control).

And the binding signal [16]?
The binding signal was 1.07 fold enrichment (6-mer frequency, TF over GST control).

What about the binding signal [17] of the same sequence?
Its binding signal is 1 fold enrichment (6-mer frequency, TF over GST control).
